Experimental findings from PubChem BioAssay AID651820 (National Center for Advancing Translational Sciences (NCATS), 2012) are described below.

Out of some 340,000 compounds screened, about 12,000 (3.5%) were called active. Inconclusive results (about 18%) are left out. Only a selection was taken, and actives are over-represented in it overall. A number with no mark means an inactive call. Calls come from the whole dose curve; as a rule, active = well fitted inhibition curve with a large enough effect; inconclusive = small, poorly fitted or top-dose-only effect, or another doubt; inactive = no such curve, though single readings can be large or run the other way.
% is set by controls: 0 for no effect and ±100 for the full control effect; potency is the fitted concentration of half-maximal effect.

The nature of the assay: qHTS Assay for Inhibitors of Hepatitis C Virus (HCV). As to conditions: Huh7.5.1 HCVcc-Cre infection, luciferase reporter, 44 h; series mostly up to 41.8 µM; activity change, negative = inhibition: at the top concentration. An outline of the steps: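 1,000 cells/well; 4 h culture; + compound; + HCVcc-Cre (~0.5 moi); 44 h; luciferase substrate, RT 15 min; read 15 sec.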
In general terms: In qHTS, concentration-response curves come from the screen itself.
For the molecule `COc1ccc(NC(=O)CCN2CCCC2)c(OC)c1`, the “activity change, negative = inhibition” value was 9.37%. With `CCCc1cc(=O)[nH]c(SCC(=O)c2cc(C)n(CCC)c2C)n1`, the “activity change, negative = inhibition” value was -2.25%. Consider `Cc1cc(C(=O)CSc2nc(N)cc(=O)[nH]2)c(C)n1CCc1ccc(Cl)cc1`, for which the Potency was 11.2 µM (active). For the molecule `CCOC(=O)[C@H]1[C@H]2COc3cc(OC)ccc3[C@@H]2N2C(=O)CN(Cc3ccc(Cl)cc3)C(=O)[C@@]12C`, the “activity change, negative = inhibition” value is 1.97%.

On to `COc1cccc(/C(C)=N/Nc2ncc(Cl)cc2Cl)c1`, for which the “activity change, negative = inhibition” value was -0.35%. With `CO[C@H]1[C@@H]2C=CO[C@@H](O[C@H]3O[C@@H](CO)[C@H](O)[C@@H](O)[C@@H]3O)[C@@H]2[C@@]2(CO)O[C@@H]12`, the “activity change, negative = inhibition” value was 13.9%. Turning to `Fc1ccccc1-c1cc2cc3c(cc2cn1)OCO3`, the “activity change, negative = inhibition” value is -27.8%. Take `Cc1cccc(C(=O)OC(C)C(=O)NC2CCCc3ccccc32)c1O` (centres undefined): the “activity change, negative = inhibition” value was 10.8%. Same read-out and setting: then `C#CCOCCOCCOCCNc1nc(N2CCN(C(=O)Cn3cc(CCCCN)nn3)CC2)nc(N2CCN(C(=O)[C@H](CCCCN)n3cc(CCC(=O)O)nn3)CC2)n1`, with 19.6%. For `CC(C)CCn1c(=O)c2c(nc3n2CCCN3Cc2ccccc2)n(C)c1=O`, the Potency is 11.2 µM (active). Consider `COc1cccc(C(=O)Nc2ccc(N3CCN(C(=O)c4ccco4)CC3)cc2)c1`, for which the “activity change, negative = inhibition” value was -26.8%.

As for `Cc1cc(F)ccc1S(=O)(=O)Nc1ccc(C(=O)N(C)Cc2ccco2)cc1`, the “activity change, negative = inhibition” value is 4.73%. Take `Cc1cc(C(=O)NC2CCCc3c2cnn3-c2cccc(C)c2C)c(C)o1` (centres undefined): the Potency was 10 µM (active). As to `CC1(C)Cc2c(cnn2-c2cccc(F)c2)C(NC(=O)c2cc[n+]([O-])cc2)C1` (centres undefined), the “activity change, negative = inhibition” value is 23.5%. On to `COC(=O)Cc1ccc(Oc2ncc(C(F)(F)F)cc2Cl)cc1`, for which the “activity change, negative = inhibition” value was -12.6%. Same read-out and setting: then `CN(CC(=O)NCCc1ccc(S(N)(=O)=O)cc1)CC(=O)Nc1ccc(F)c(F)c1F`, with -10.3%.

Turning to `CCOC(=O)C1=CN(Cc2ccc(Br)cc2)S(=O)(=O)N(C)C1C` (centres undefined), the “activity change, negative = inhibition” value was -2.23%. As for `Cc1ccc(S(=O)(=O)N2CCN(C(=O)c3cc(S(=O)(=O)N4CCOCC4)ccc3F)CC2)cc1`, the “activity change, negative = inhibition” value was -10.9%.

In the case of `O=C(NCCS(=O)(=O)N1CCN(c2ccc(F)cc2)CC1)c1ccc2c(c1)OCO2`, the “activity change, negative = inhibition” value is -7.36%. In the case of `O=c1[nH]c(=S)[nH]c(O)c1/C=C1\C=Nc2ccccc21`, the “activity change, negative = inhibition” value is 23.1%.

Regarding `NC(=S)NN=C1CCCC(C(F)(F)F)C1` (centres undefined), the “activity change, negative = inhibition” value was 19.4%. As for `Cc1cccc(C)c1Nc1nnc(SCC(=O)NCCCN2CCCC2=O)s1`, the “activity change, negative = inhibition” value was -10.2%. With `Cc1ccc(NC(=O)c2nc[nH]c2C(=O)N2CCCCC2)c(C(=O)c2ccccc2)c1`, the “activity change, negative = inhibition” value is 2.79%.

As to `COc1cccc(C(=O)Nc2c3c(nn2-c2cccc(C)c2C)CS(=O)(=O)C3)c1OC`, the “activity change, negative = inhibition” value was -22.1%. In the case of `COc1ccc(C(=O)Nc2ccc(N3CCC(C)CC3)cc2)cc1Br`, the “activity change, negative = inhibition” value is -25.7%. On to `O=C(CCN1c2ccccc2Sc2ccccc21)Nc1ccccc1`, for which the Potency was 12.6 µM (active). `O=S(=O)(Nc1ccc(-n2cnnn2)cc1)c1ccc(Cl)cc1`: the “activity change, negative = inhibition” value is 16.9%. For the molecule `Cc1cccc(NC(=O)CN2CCN(CC(=O)NCC3(N4CCCCC4)CCCCC3)CC2)c1C`, the “activity change, negative = inhibition” value is 6.26%. As for `CCCCCCCCNS(=O)(=O)CCNC1CCCCC1`, the “activity change, negative = inhibition” value was -21.1%. For the molecule `COc1ccc(C(=O)NC2CC(C)(C)Cc3c2cnn3-c2ccccc2C)o1` (centres undefined), the “activity change, negative = inhibition” value was -12%. For `Cn1c(=O)n(CCc2ccccc2)c(=O)c2c1nc1n2CCCN1c1ccccc1`, the “activity change, negative = inhibition” value was -15.1%.

On to `COc1ccc(C(=O)NC2CCCc3c2cnn3-c2cccc(C)c2C)c(OC)n1` (centres undefined), for which the Potency was 2.24 µM (active). Consider `COC(=O)c1cc(Oc2ccc(S(=O)(=O)N3CCOCC3)cc2[N+](=O)[O-])cc(C(=O)OC)c1`, for which the “activity change, negative = inhibition” value is -16.3%.

Take `CC(=O)NCC(=O)NC1CCCc2c1cnn2-c1ccccc1F` (centres undefined): the “activity change, negative = inhibition” value was 11.3%. Consider `Cc1cc(=O)[nH]c(SCc2ccc(Cl)cc2)n1`, for which the “activity change, negative = inhibition” value is 1.05%. As to `COC(=O)C1=CO[C@@H](O[C@@H]2O[C@H](CO)[C@@H](O)[C@H](O)[C@H]2O)C2C1C[C@H](O)[C@@H]2C` (some centres undefined), the Potency was 2.51 µM (active). Regarding `C=CC1C(OC2OC(CO)C(O)C(O)C2O)OC=C(C(=O)OC)C1CC1CC(=O)CC(CC(=O)CCc2ccc(O)cc2)O1` (centres undefined), the “activity change, negative = inhibition” value is 7.56%. Take `COc1cccc(/C=N/Nc2ncc(C(F)(F)F)cc2Cl)c1O`: the Potency was 5.62 µM (active).

Take `CC1CCN(CCC(=O)Nc2ccccc2)CC1`: the “activity change, negative = inhibition” value was 4.3%. For `CC(C)CCn1c(CN(C)Cc2ccccc2)nc2c1c(=O)n(C)c(=O)n2C`, the “activity change, negative = inhibition” value is -26.5%. On the same count and under the same terms, in the case of `Cc1cc(C(=O)NNC(=O)c2ccccc2O)c(C)o1` it was -18.6%; in that of `Cc1ccc(-c2nn(-c3ccccc3)cc2C(=O)NCCCN2CCCC2=O)cc1`, 1.07%. As to `Cn1nccc1C(=O)NC1CCCc2c1cnn2-c1ccccc1F` (centres undefined), the Potency is 0.891 µM (active).

Regarding `COc1cccc(C(=O)Nc2ccc(N3CCCC3)cc2)c1`, the Potency is 11.2 µM (active). With `O=C(CSc1ncn[nH]1)Nc1ccc(Br)cc1Br`, the “activity change, negative = inhibition” value was -19.4%.

As for `O=C(CCN1C(=O)c2ccccc2C1=O)Nc1ccncc1`, the “activity change, negative = inhibition” value was 10.5%.

For the molecule `O=C(CCN1CCCCC1)NCC(=O)Nc1ccc(Br)cc1C(=O)c1ccccc1`, the Potency is 10 µM (active). Turning to `CCOC(=O)C1=CN(Cc2ccc(Br)cc2)S(=O)(=O)NC1C` (centres undefined), the “activity change, negative = inhibition” value is -13.7%.

As for `COc1ccc(S(=O)(=O)N2CCOCC2)cc1NC(=O)Cc1coc2cc(C)ccc12`, the “activity change, negative = inhibition” value is -7.25%.
